# Shown is part of a subset that was picked to be rich in the strongest signals.
# B1: HBHA-Rv (Mycobacterium tuberculosum), P0A5P6 (protein)
# chain: MAENSNIDDIKAPLLAALGAADLALATVNELITNLRERAEETRTDTRSRVEESRARLTKLQEDLPEQLTELREKFTAEELRKAAEGYLEAATSRYNELVERGEAALERLRSQQSFEEVSARAEGYVDQAVELTQEALGTVASQTRAVGERAAKLVGIELPKKAAPAKKAAPAKKAAPAKKAAAKKAPAKKAAAKKVTQK
# Assays:
# Assay in all cases: glycan array binding signal (z-score within array); higher = stronger binding
# Settings in all cases: glycan notation: IUPAC condensed, linker removed
# Gal3S6S(b1-4)GlcNAc6S = target: Gal3S6S(b1-4)GlcNAc6S
# Method in brief: (§1)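 Glycan array data were curated from 3228 arrays in the Consortium for Functional Glycomics database and kept only where the protein sequence was available. Glycan names were converted to IUPAC-condensed notation, and columns mapping to the same glycan were averaged. The binding signal is a within-array Z-score, averaged across arrays of the same protein sequence at different concentrations or buffers and across linkers. Negative Z-scores can be read as non-binding.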
# Gal6S(b1-4)Glc = target: Gal6S(b1-4)Glc
# Method in brief: as §1
# Gal6S(b1-4)GlcNAc6S = target: Gal6S(b1-4)GlcNAc6S
# Method in brief: as §1
# Glc(b1-6)Glc = target: Glc(b1-6)Glc
# Method in brief: as §1
# [1] = target: GlcNAc(b1-2)[GlcNAc(b1-6)]Man(a1-6)[GlcNAc(b1-4)][GlcNAc(b1-2)Man(a1-3)]Man(b1-4)GlcNAc(b1-4)GlcNAc
# Method in brief: as §1
# [2] = target: GlcNAc(b1-3)Gal(b1-4)GlcNAc(b1-2)Man(a1-3)[GlcNAc(b1-3)Gal(b1-4)GlcNAc(b1-2)Man(a1-6)]Man(b1-4)GlcNAc(b1-4)GlcNAc
# Method in brief: as §1
# [3] = target: GlcNAc(b1-3)Gal(b1-4)GlcNAc(b1-2)Man(a1-3)[GlcNAc(b1-3)Gal(b1-4)GlcNAc(b1-2)Man(a1-6)]Man(b1-4)GlcNAc(b1-4)[Fuc(a1-6)]GlcNAc
# Method in brief: as §1
# [4] = target: GlcNAc(b1-3)Gal(b1-4)GlcNAc(b1-3)Gal(b1-4)GlcNAc(b1-3)Gal(b1-4)GlcNAc(b1-2)Man(a1-3)[GlcNAc(b1-3)Gal(b1-4)GlcNAc(b1-3)Gal(b1-4)GlcNAc(b1-3)Gal(b1-4)GlcNAc(b1-2)Man(a1-6)]Man(b1-4)GlcNAc(b1-4)[Fuc(a1-6)]GlcNAc
# Method in brief: as §1
# [5] = target: GlcNAc(b1-3)Gal(b1-4)GlcNAc(b1-3)Gal(b1-4)GlcNAc(b1-3)Gal(b1-4)GlcNAc(b1-2)[GlcNAc(b1-3)Gal(b1-4)GlcNAc(b1-3)Gal(b1-4)GlcNAc(b1-3)Gal(b1-4)GlcNAc(b1-6)]Man(a1-6)[GlcNAc(b1-3)Gal(b1-4)GlcNAc(b1-3)Gal(b1-4)GlcNAc(b1-3)Gal(b1-4)GlcNAc(b1-2)Man(a1-3)]Man(b1-4)GlcNAc(b1-4)[Fuc(a1-6)]GlcNAc
# Method in brief: as §1
# GlcNAc(b1-4)GlcNAc = target: GlcNAc(b1-4)GlcNAc
# Method in brief: as §1
# [6] = target: GlcNAc(b1-4)GlcNAc(b1-4)GlcNAc(b1-4)GlcNAc(b1-4)GlcNAc
# Method in brief: as §1
# [7] = target: GlcNAc(b1-4)GlcNAc(b1-4)GlcNAc(b1-4)GlcNAc(b1-4)GlcNAc(b1-4)GlcNAc
# Method in brief: as §1
# [8] = target: Kdn(a2-3)Gal(b1-4)[Fuc(a1-3)]GlcNAc
# Method in brief: as §1
# [9] = target: Man(a1-2)Man(a1-3)[Man(a1-2)Man(a1-6)]Man(a1-6)[Man(a1-2)Man(a1-2)Man(a1-3)]Man(b1-4)GlcNAc(b1-4)GlcNAc
# Method in brief: as §1
# [10] = target: Man(a1-2)Man(a1-6)[Man(a1-3)]Man(a1-6)[Man(a1-2)Man(a1-2)Man(a1-3)]Man(b1-4)GlcNAc(b1-4)GlcNAc
# Method in brief: as §1
# [11] = target: Neu5Ac(a2-3)Gal(b1-3)GalNAc
# Method in brief: as §1
# [12] = target: Neu5Ac(a2-3)Gal(b1-3)GlcNAc(b1-2)Man(a1-3)[Neu5Ac(a2-3)Gal(b1-3)GlcNAc(b1-2)Man(a1-6)]Man(b1-4)GlcNAc(b1-4)GlcNAc
# Method in brief: as §1
# [13] = target: Neu5Ac(a2-3)Gal(b1-4)GlcNAc(b1-2)Man
# Method in brief: as §1
# [14] = target: Neu5Ac(a2-3)Gal(b1-4)GlcNAc(b1-2)Man(a1-3)[Neu5Ac(a2-3)Gal(b1-4)GlcNAc(b1-2)Man(a1-6)]Man(b1-4)GlcNAc(b1-4)[Fuc(a1-6)]GlcNAc
# Method in brief: as §1
# [15] = target: Neu5Ac(a2-3)Gal(b1-4)GlcNAc(b1-3)Gal(b1-4)GlcNAc(b1-2)Man(a1-3)[Neu5Ac(a2-3)Gal(b1-4)GlcNAc(b1-3)Gal(b1-4)GlcNAc(b1-2)Man(a1-6)]Man(b1-4)GlcNAc(b1-4)GlcNAc
# Method in brief: as §1
# [16] = target: Neu5Ac(a2-3)Gal(b1-4)GlcNAc(b1-6)[Gal(b1-3)]GalNAc
# Method in brief: as §1
# [17] = target: Neu5Ac(a2-3)Gal(b1-4)[Fuc(a1-3)]GlcNAc
# Method in brief: as §1
# [18] = target: Neu5Ac(a2-3)Gal6S(b1-4)[Fuc(a1-3)]GlcNAc
# Method in brief: as §1
# [19] = target: Neu5Ac(a2-6)Gal(b1-4)GlcNAc(b1-2)Man(a1-3)[Gal(b1-4)GlcNAc(b1-2)Man(a1-6)]Man(b1-4)GlcNAc(b1-4)GlcNAc
# Method in brief: as §1
# [20] = target: Neu5Ac(a2-6)Gal(b1-4)GlcNAc(b1-2)Man(a1-3)[Neu5Ac(a2-3)Gal(b1-4)GlcNAc(b1-2)Man(a1-6)]Man(b1-4)GlcNAc(b1-4)GlcNAc
# Method in brief: as §1
# [21] = target: Neu5Ac(a2-6)Gal(b1-4)GlcNAc(b1-2)Man(a1-6)[Man(a1-3)]Man(b1-4)GlcNAc(b1-4)GlcNAc
# Method in brief: as §1
# [22] = target: Neu5Ac(a2-6)Gal(b1-4)GlcNAc(b1-3)Gal(b1-4)GlcNAc(b1-3)GalNAc
# Method in brief: as §1
# [23] = target: Neu5Ac(a2-8)Neu5Ac(a2-3)[Gal(b1-3)GalNAc(b1-4)]Gal(b1-4)Glc
# Method in brief: as §1
binder,measurement,setting,value
B1,glycan array binding signal (z-score),Gal3S6S(b1-4)GlcNAc6S,1.29
same,glycan array binding signal (z-score),Gal6S(b1-4)Glc,1.36
same,glycan array binding signal (z-score),Gal6S(b1-4)GlcNAc6S,0.203
same,glycan array binding signal (z-score),Glc(b1-6)Glc,0.495
same,glycan array binding signal (z-score),[1],-0.415
same,glycan array binding signal (z-score),[2],-0.423
same,glycan array binding signal (z-score),[3],-0.332
same,glycan array binding signal (z-score),[4],-0.455
same,glycan array binding signal (z-score),[5],-0.347
same,glycan array binding signal (z-score),GlcNAc(b1-4)GlcNAc,-0.292
same,glycan array binding signal (z-score),[6],4.22
same,glycan array binding signal (z-score),[7],3.44
same,glycan array binding signal (z-score),[8],-0.371
same,glycan array binding signal (z-score),[9],-0.264
same,glycan array binding signal (z-score),[10],1.09
same,glycan array binding signal (z-score),[11],1.62
same,glycan array binding signal (z-score),[12],-0.163
same,glycan array binding signal (z-score),[13],-0.023
same,glycan array binding signal (z-score),[14],-0.174
same,glycan array binding signal (z-score),[15],-0.297
same,glycan array binding signal (z-score),[16],-0.331
same,glycan array binding signal (z-score),[17],-0.199
same,glycan array binding signal (z-score),[18],0.273
same,glycan array binding signal (z-score),[19],-0.354
same,glycan array binding signal (z-score),[20],-0.42
same,glycan array binding signal (z-score),[21],-0.302
same,glycan array binding signal (z-score),[22],-0.379
same,glycan array binding signal (z-score),[23],1.55

# Reference: the supplement of paper PMC8728848
